Data: PubChem BioAssay (Tox21)
Unmarked numbers belong to inactive results. Inconclusive results are not listed. A call without a number means that no potency is given here. Active and inactive are the calls of the source. Unless noted, calls come from the whole dose curve; as a rule, active = well fitted curve in the direction sought with a large enough effect in the repeat runs; inconclusive = weak or mixed curves; inactive = no such curve, though single readings can be large; an effect the other way counts as inactive or inconclusive.

Experiments:
[1] = qHTS RealTime-Glo MT Cell Viability Assay in HEK293 cells - 32 hour (AID 1224868); settings: RealTime-Glo luminescence; series mostly up to 76.8 µM; note: nearly all actives have a fitted effect of over 50% in size; note: potency is the fitted concentration of half-maximal effect
How it was run: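 Viability tracked continuously by luminescence as live cells reduce a prosubstrate for NanoLuc; HEK293 cells preincubated 5 h, compound-treated at 37 C, and read at 0, 8, 16, 24, 32 and 40 h.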

[2] = A CellTox Green Cytotoxicity Assay to monitor cytotoxicity in HEK293 cells - 0 hour (AID 1224869); settings: CellTox Green fluorescence; series mostly up to 76.8 µM; note: nearly all actives have a fitted effect of over 50% in size; note: potency is the fitted concentration of half-maximal effect
How it was run: (§1)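 Real-time, in one plate: 600 HEK293 cells/well with dead-cell DNA dye, pinned compound after 5 h, 37 C incubation over 40 h; viable cells give no appreciable fluorescence.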

[3] = qHTS assay to identify small molecule agonists of the hypoxia (HIF-1) signaling pathway (AID 1224846; active = well fitted activation curve with a large enough effect in the signal ratio in the repeat runs, not every such curve was filed as active; the % refers to the signal ratio); settings: HRE-bla ME-180 cells, beta-lactamase ratio, 17 h; series mostly up to 76.8 µM
How it was run: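 ME-180 HRE-bla reporter cells; compounds in DMSO, 17 h at 37C; read-out beta-lactamase via CCF4-AM FRET.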

[4] = qHTS assay to identify small molecule antagonists of the estrogen related receptor (ERR) signaling pathway from Tox21 library (AID 1224848); settings: ERR reporter cell line, luciferase antagonist mode, 18 h; series mostly up to 92.4 µM; note: nearly all actives have a fitted effect of over 50% in size; note: potency is the fitted concentration of half-maximal effect
How it was run: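 Quantitative high-throughput format: ERR reporter cells (2,000/well) pre-incubated 6 h, treated 18 h at 37 C with compounds in DMSO alongside positive and negative controls, then read by ONE-Glo luminescence.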

[5] = qHTS assay to identify small molecule agonists of the estrogen related receptor (ERR) signaling pathway from Tox21 library (AID 1224849; calls by dose curve; note: nearly all actives have a fitted effect of over 15% in size); settings: ERR reporter cell line, ONE-Glo luciferase, 18 h; at 92.4 µM (top of the series) unless noted
How it was run: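 Luciferase activity in ERR pathway reporter cells served as the agonist readout; exposure lasted 18 h at 37 C, with ONE-Glo detection after 30 min at room temperature.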

[6] = qHTS RealTime-Glo MT Cell Viability Assay in HepG2 cells - 24 hour (AID 1224867); settings: RealTime-Glo luminescence; series mostly up to 76.8 µM; note: nearly all actives have a fitted effect of over 50% in size
How it was run: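 Viability was tracked continuously by NanoLuc luminescence from prosubstrate reduced by living HepG2 cells, at successive time points over 40 h of compound exposure. Cells with reagent were preincubated 5 h at 37 °C before compound addition.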

[7] = qHTS RealTime-Glo MT Cell Viability Assay in HepG2 cells - 40 hour (AID 1224870); settings: RealTime-Glo luminescence; series mostly up to 76.8 µM; note: nearly all actives have a fitted effect of over 50% in size; note: potency is the fitted concentration of half-maximal effect
How it was run: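 HepG2 cells (600/well) mixed with RealTime-Glo MT reagent, settled 5 h at 37 C/5% CO2 before compound addition. Nonlytic NanoLuc luminescence from viable-cell prosubstrate reduction read repeatedly during 40 h treatment at 37 C.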

[8] = A CellTox Green Cytotoxicity Assay to monitor cytotoxicity in HEK293 cells - 40 hour (AID 1224871); settings: CellTox Green fluorescence; series mostly up to 76.8 µM; note: nearly all actives have a fitted effect of over 45% in size; note: potency is the fitted concentration of half-maximal effect
How it was run: as §1

[9] = qHTS assay to identify small molecule agonists of H2AX - cell viability counter screen (AID 1224847; calls by dose curve; note: nearly all actives have a fitted effect of over 30% in size; note: potency is the fitted concentration of half-maximal effect); settings: CHO-K1 viability, CellTiter-Glo luminescence, 3 h; series mostly up to 154 µM
How it was run: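 Cells plated first: CHO-K1, 1000 per well in 10% FBS medium, incubated overnight at 37C. Then 15-point compound titration added (final DMSO 0.76%) for 3 hr. Finally CellTiter-Glo added and luminescence read.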

Structure (SMILES) | Potency [1] | Potency [2] | Potency [3] | Potency [4] | activity change, positive = activation [5] [%] | Potency [6] | Potency [7] | Potency [8] | Potency [9]
CNCCCCOc1ccccc1Cc1ccccc1 | 23.9 µM (active) | inactive | – | – | – | – | – | – | –
CC(C)CC(=O)C1C(=O)c2ccccc2C1=O | inactive | inactive | inactive | 30.6 µM (active) | -53.7 | inactive | inactive | inactive | –
CCOc1ccc(O)cc1 | – | inactive | inactive | – | – | inactive | – | inactive | inactive
COc1cc(Cl)c(OC)cc1N | inactive | inactive | inactive | – | – | inactive | – | inactive | inactive
Cc1ccc(N=Nc2c(O)c(C(=O)O)cc3ccccc23)c(S(=O)(=O)O)c1 | inactive | inactive | inactive | – | – | inactive | inactive | inactive | –
CC(=O)OC[C@H]1O[C@@H](n2ncc(=O)[nH]c2=O)[C@H](OC(C)=O)[C@@H]1OC(C)=O | inactive | inactive | – | – | – | inactive | inactive | inactive | inactive
CCN(CC)c1ccc2c(-c3ccccc3C(=O)O)c3ccc(=[N+](CC)CC)cc-3oc2c1 | 21.9 µM (active) | 21.9 µM (active) | – | 27.3 µM (active) | -49.3 | – | – | 24.5 µM (active) | 40.1 µM (active)
CCCCCCCCCc1ccc(OCCOCCO)cc1 | 1.15 µM (active) | inactive | – | – | – | – | – | 13 µM (active) | 37.6 µM (active)
CCCCc1ncc(/C=C(\Cc2cccs2)C(=O)O)n1Cc1ccc(C(=O)O)cc1 | inactive | inactive | inactive | – | – | inactive | inactive | inactive | inactive
N=c1ccn2c(n1)O[C@H]1[C@H](O)[C@@H](CO)O[C@H]12 | inactive | inactive | inactive | inactive | -6.33 | – | inactive | inactive | –
Clc1ccc2c(c1)CCc1cccnc1C2=C1CCNCC1 | – | inactive | inactive | – | – | – | 23.9 µM (active) | – | inactive
